Assay outcomes deposited in PubChem BioAssay by National Center for Advancing Translational Sciences (NCATS).
Pf growth 48h = Primary qHTS for delayed death inhibitors of the malarial parasite plastid, 48 hour incubation; AID 504832, 2011; P. falciparum luciferase growth in erythrocytes, 48 h; actives 5.9% (n = 310,000); Potency, µM (doses to about 28.7 µM), most hits filed as inhibitors
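Erythrocytes infected with P. falciparum carrying an integrated firefly luciferase reporter (2% hematocrit, 0.1% parasitemia final) were exposed to compounds in RPMI 1640 with 0.5% Albumax at 37 C, 5% CO2. Growth inhibition was scored as reduced luminescence.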
HCMV inh = qHTS Assay for inhibitors of the human cytomegalovirus (HCMV); HFF cells, HCMV-luciferase reporter, 72 h; active compounds read low; activity change, negative = inhibition, % at 57.5 µM; actives 4.5% (n = 410,000); in the data active means activity change below about -60%; inconclusive means no clear call, values can overlap the other calls; inactive means above about -39%
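HFF cells seeded 16 h at 37C, treated with compounds, infected with luciferase-reporter HCMV at MOI 1 PFU/cell; luciferase read at 72 h post infection, normalized to buffer-only and Salinomycin controls.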
HCV inhibitor = qHTS Assay for Inhibitors of Hepatitis C Virus (HCV); Potency, µM (titrated, usually from 41.8 µM), usual class: inhibitors; Huh7.5.1 HCVcc-Cre infection, luciferase reporter, 44 h; AID 651820, 2012; actives 3.4% (n = 340,000)
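Antiviral activity was scored by luciferase reporter output from cells infected with HCVcc-Cre (~0.5 moi) in presence of compound, 44 h infection period, cells seeded 1,000/well 4 h prior.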
Pf growth 96h = Primary qHTS for delayed death inhibitors of the malarial parasite plastid, 96 hour incubation. P. falciparum luciferase reporter growth, 96 h. Potency, µM (doses to about 28.7 µM), usual class: inhibitors. actives 6.9% (n = 320,000)
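Parasite growth measured via integrated firefly luciferase reporter in P. falciparum. Infected erythrocytes at 2% hematocrit, 0.05% parasitemia final were treated 96 hours at 37 C under 5% CO2, and luminescence was read.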
Numbers stand for hits. Compounds with a hit are over-represented: about 13% of the library has one in this group of screens. Unless noted, the call rests on the fitted dose curve; in most records, active means well fitted inhibition curve with a large enough effect; inconclusive means small, poorly fitted or top-dose-only effect, or another doubt; inactive means no such curve, though single readings can be large or run the other way.

CC(C)CN(C(=O)COC(=O)C12CC3CC(CC(C3)C1)C2)c1c(N)n(Cc2ccccc2)c(=O)[nH]c1=O was read as Pf growth 48h 1.2µM, HCMV inh -84, HCV inhibitor 16µM and Pf growth 96h 0.13µM.
For COc1cccc(/C(N)=N/OC(=O)Cc2ccccc2[N+](=O)[O-])c1 the results were Pf growth 48h inactive, HCMV inh inactive, HCV inhibitor inactive and Pf growth 96h inconclusive.
`CCC(C)NC(=O)CSc1nc2ccccc2c(=O)n1CCCC(=O)NCC1CCCO1` (stereo unspecified) gave Pf growth 48h inactive, HCMV inh inactive, HCV inhibitor inactive and Pf growth 96h inactive.
`COc1ccc(C(C(=O)Nc2ccc(F)cc2)N(C(=O)Cn2nnc3ccccc32)C2CC2)cc1` (stereo unspecified) gave Pf growth 48h 5.9µM, HCMV inh inactive, HCV inhibitor inconclusive and Pf growth 96h inconclusive.
COc1cc2c(cc1OC)CN1CCc3cc(OC)c(OC)cc3C1C2 (stereo unspecified) was read as HCMV inh inactive.
`CCCC12CN3CC(C)(CN(C1)C3c1cn(CC)c3ccccc13)C2=O` (stereo unspecified) gave HCMV inh inactive.
CCn1c(CCCNC(=O)c2ccco2)nc2ccccc21 was read as Pf growth 48h inactive, HCMV inh inactive, HCV inhibitor inactive and Pf growth 96h inactive.
For CC(=O)N1c2ccc(S(=O)(=O)NCC3CCC(C(=O)Nc4cccc(C)c4C)CC3)cc2CC1C (stereo unspecified) the results were HCMV inh inactive.
`CCCCN(CC)S(=O)(=O)c1ccc(C(=O)N=c2sc3cc(NC(C)=O)ccc3n2C)cc1` gave Pf growth 48h inactive, HCMV inh -72, HCV inhibitor inconclusive and Pf growth 96h inconclusive.
Screening COc1cccc(-c2ncc3ccccc3c2COC(=O)N(C)C)c1 returned Pf growth 48h inactive, HCMV inh inactive, HCV inhibitor inconclusive and Pf growth 96h inconclusive.
For CCC1=C(OC(=O)N(CC)CC)N2C(=O)OC(=NCCOC)[C@]2(Cc2ccccc2)[C@H]2C1=CC[C@H]1C(=O)N(CC)C(=O)[C@H]12 the results were Pf growth 48h 13µM, HCMV inh inactive, HCV inhibitor inactive and Pf growth 96h inconclusive.
Nc1nc2ccc(O)cc2s1 was read as Pf growth 48h inactive, HCMV inh inactive, HCV inhibitor inactive and Pf growth 96h 10µM.
For CC(C)(C)c1ccc(OCc2cc(=O)n3c4c(sc3n2)CCCC4)cc1 the results were HCMV inh inactive.
For Cc1c(C(=O)Nc2ccc(S(=O)(=O)NCC3CCCO3)cc2)cccc1[N+](=O)[O-] (stereo unspecified) the results were Pf growth 48h inactive, HCMV inh inactive, HCV inhibitor inconclusive and Pf growth 96h inactive.
For O=C(/C=C/c1cccc(Cl)c1)c1ccc([N+](=O)[O-])o1 the results were Pf growth 48h inconclusive, HCMV inh -100, HCV inhibitor 2.5µM and Pf growth 96h inconclusive.
`CC(C)c1nn2c(=O)cc(COC(=O)c3ccc(NC(=O)c4ccccc4Cl)cc3)nc2s1` gave HCMV inh inactive.
`COc1ccc(-c2nc(C)c(CCNC(=O)c3c(F)cccc3F)s2)cc1` gave HCMV inh inactive.
Screening CCOC(=O)c1c(N)sc2c1CCC1C(=O)N(C3CCCCC3)C(=O)C21 (stereo unspecified) returned Pf growth 48h 13µM, HCMV inh inactive, HCV inhibitor inconclusive and Pf growth 96h 15µM.
For CCCNC(=O)Cn1c(=O)c2cccn2c2cccnc21 the results were HCMV inh -81.
Screening Cc1cccc(N2CCN(C(=O)C3CCN(c4nnc(-n5cccc5)s4)CC3)CC2C)c1 (stereo unspecified) returned Pf growth 48h 13µM, HCMV inh inactive, HCV inhibitor inconclusive and Pf growth 96h inconclusive.
For CN(CC1CCN(CCc2cccc(C(F)(F)F)c2)CC1)C(=O)c1ccc(F)cc1 the results were Pf growth 48h inactive, HCMV inh inactive, HCV inhibitor inactive and Pf growth 96h 13.1µM.
Screening O=[N+]([O-])c1cc(-c2nnc(Nc3ccccc3)c3ccccc23)ccc1N1CCOCC1 returned Pf growth 48h inconclusive, HCMV inh -74, HCV inhibitor 13µM and Pf growth 96h inconclusive.
Cc1cccc[n+]1CC(=O)c1ccc(Cl)cc1 was read as HCMV inh inactive and HCV inhibitor inactive.
`CCOC(=O)c1c(C)n(C)c2ccc(OCCN(C)C)cc12` gave Pf growth 48h inactive, HCMV inh inactive and HCV inhibitor inactive.
For CN(C)C(=O)c1cnc(Cc2c[nH]c3ccccc23)c(I)c1 the results were HCMV inh inactive.
For O=C(NCCCc1ccncc1)C1CCC(=O)N(Cc2ccc(Cl)cc2)C1 (stereo unspecified) the results were Pf growth 48h inactive, HCMV inh inactive and Pf growth 96h 10µM.
`COc1ccc(-c2nn(-c3ccccc3)cc2C(=O)N2CCN(S(=O)(=O)c3ccccc3C#N)CC2)cc1` gave Pf growth 48h inconclusive, HCMV inh inconclusive, HCV inhibitor inactive and Pf growth 96h 9.3µM.
`CNC(=O)c1c(NC(=O)c2ccc(S(=O)(=O)N3CCCCC3)cc2)sc2c1CCC2` gave HCMV inh inactive.
CCOc1ccc(OCC)c(NS(=O)(=O)c2c(C(=O)N3CCCCCC3)c(C)n(C)c2C)c1 was read as HCMV inh inactive.
Screening O=C(CN1C(=O)c2ccccc2S1(=O)=O)c1ccc(F)cc1 returned Pf growth 48h inactive, HCMV inh -67, HCV inhibitor inactive and Pf growth 96h inactive.
For CC1=CC(C)(C)N(C(=O)c2ccc(F)cc2)c2cc3c(cc21)OCO3 the results were Pf growth 48h 12µM, HCMV inh inconclusive, HCV inhibitor inactive and Pf growth 96h inactive.
For O=C(CCN1C(=O)/C(=C\c2ccccc2)SC1=S)N1CCOCC1 the results were Pf growth 48h 12µM, HCMV inh inactive, HCV inhibitor inactive and Pf growth 96h inactive.
Screening CCOC(=O)CCSc1nc2c(c(C(F)(F)F)c1C#N)CCC2 returned Pf growth 48h 9.3µM, HCMV inh inactive, HCV inhibitor inactive and Pf growth 96h inactive.
`CC(=O)SC1CC2=CC(=O)CCC2(C)C2CCC3(C)C(CCC34CCC(=O)O4)C12` (stereo unspecified) gave Pf growth 48h inactive, HCMV inh -63, HCV inhibitor inconclusive and Pf growth 96h inactive.
For CCNC(=O)NC(=O)c1csc([N+](=O)[O-])c1 the results were Pf growth 48h inactive, HCMV inh inactive, HCV inhibitor inconclusive and Pf growth 96h inactive.
For O=C(/C=C/c1ccc(-c2cccc([N+](=O)[O-])c2)o1)N1CCOCC1 the results were Pf growth 48h inactive, HCMV inh -61.2, HCV inhibitor inconclusive and Pf growth 96h inactive.
`C=C1C(=O)O[C@H]2C1CC[C@@](C)(O)C13C=CC(C)(C21)C1(C3)C(=O)O[C@@H]2C3C(C)=CCC3[C@](C)(O)C[C@H](OC(C)=O)C21` (stereo partly specified) gave Pf growth 48h inactive, HCMV inh -90.3, HCV inhibitor inactive and Pf growth 96h inconclusive.
Screening CCCCCSc1nnc2c(n1)OC(CC)Nc1ccc(Br)cc1-2 (stereo unspecified) returned HCMV inh inactive.
CCCc1c(-c2ccc(F)cc2F)ncn1Cc1cccc(-c2ccccc2)c1 was read as HCMV inh -87.
